# Reference: PubChem BioAssay (NCI)
# Compounds without any hit were thinned out: in the full panel of roughly 83,000, 20% have a hit.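 The test compound was applied at a single concentration to cells in 96-well plates for 48 hours, and percent growth was recorded.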 Values without a mark were called inactive. Activity calls are given as the source filed them. How the source made its calls: active means growth percent below 10; inactive means the rest.
# Experiments:
# Assay in all cases: NCI-60 one-dose screen, 48 h (100 = growth as untreated, 0 = no growth, -100 = all killed)
# Settings in all cases: 10 µM unless noted
# DU-145 prostate = test system: DU-145 prostate
# K-562 leukemia = test system: K-562 leukemia
# MALME-3M melanoma = test system: MALME-3M melanoma
# MDA-MB-231 breast = test system: MDA-MB-231 breast
# RXF 393 renal = test system: RXF 393 renal
# SF-268 CNS = test system: SF-268 CNS
# SF-295 CNS = test system: SF-295 CNS
# SF-539 CNS = test system: SF-539 CNS
# UACC-257 melanoma = test system: UACC-257 melanoma
# M14 melanoma = test system: M14 melanoma
# HCT-15 colon = test system: HCT-15 colon
# HT29 colon = test system: HT29 colon
# SNB-75 CNS = test system: SNB-75 CNS
# SNB-19 CNS = test system: SNB-19 CNS
# U251 CNS = test system: U251 CNS
# PC-3 prostate = test system: PC-3 prostate
# SK-MEL-5 melanoma = test system: SK-MEL-5 melanoma
# UACC-62 melanoma = test system: UACC-62 melanoma
# LOX IMVI melanoma = test system: LOX IMVI melanoma
# SK-MEL-28 melanoma = test system: SK-MEL-28 melanoma
Compound,growth (DU-145 prostate),growth (K-562 leukemia),growth (MALME-3M melanoma),growth (MDA-MB-231 breast),growth (RXF 393 renal),growth (SF-268 CNS) [%],growth (SF-295 CNS),growth (SF-539 CNS),growth (UACC-257 melanoma),growth (M14 melanoma),growth (HCT-15 colon),growth (HT29 colon),growth (SNB-75 CNS),growth (SNB-19 CNS),growth (U251 CNS),growth (PC-3 prostate),growth (SK-MEL-5 melanoma),growth (UACC-62 melanoma),growth (LOX IMVI melanoma),growth (SK-MEL-28 melanoma)
CCCCCCOc1ccc(/C=N/Nc2cc(C)nc3ccc(Cl)cc23)cc1,-49% (active),-20.4% (active),-48.7% (active),-79.9% (active),-94.3% (active),69.9,-84.3% (active),-86.5% (active),116%,2.01% (active),-87.2% (active),-42.3% (active),-44.6% (active),2.26% (active),-68.2% (active),-39.4% (active),81.4%,76.8%,-94.5% (active),-30.3% (active)
CCN(CC)c1ccc(/C=N/NC(=O)CSc2nc3ccccc3c(=O)n2CCc2ccc(S(N)(=O)=O)cc2)c(O)c1,31%,7.07% (active),44.3%,26%,44.1%,32.5,38.6%,22.7%,16.7%,31.1%,25.9%,42.4%,59.2%,53.9%,31.7%,45%,29.4%,15.5%,11.5%,
C=C(C)[C@@H]1CC[C@]2(C(=O)N3CCN(C)CC3)CC[C@]3(C)[C@H](CC[C@@H]4[C@@]5(C)C/C(=C/c6ccncc6)C(=O)C(C)(C)[C@@H]5CC[C@]43C)[C@@H]12,72.7%,21%,62%,74.3%,49.4%,62.3,75.2%,73.4%,56.9%,68.5%,35.8%,15.8%,87.9%,64.2%,47%,23.7%,59.8%,71%,55.9%,
CC(C)(C)c1ccc(NS(=O)(=O)c2ccc3nc(NC(=O)c4cnccn4)[nH]c3c2)cc1,34.3%,15.7%,31.9%,50.5%,13.5%,37.7,35%,-0.716% (active),46.7%,35.1%,28.6%,11%,-30.3% (active),40%,35.3%,28.3%,13.4%,40.4%,40.4%,45.8%
CCCCCN1C=C/C(=C\C(=O)N(C)c2ccc(Oc3ccccc3)cc2)c2ccccc21,103%,48.8%,83.7%,76.9%,85.8%,87.8,81.1%,92.8%,74.2%,94.1%,98.4%,53.6%,104%,88.2%,80.1%,77.6%,62.6%,76.9%,86.6%,102%
O=c1ccc(-c2nc(N3CCOCC3)c3ccccc3n2)c[nH]1,93.6%,116%,99.4%,88.4%,103%,88.1,90.5%,93.5%,124%,93.3%,99.1%,101%,81.1%,98.7%,99.1%,93.5%,88.3%,55.5%,98.3%,
O=C(C1CCC1)N1N=C(c2ccc(-n3ccc(C(F)(F)F)n3)cc2)CC1c1ccc[nH]1 (configuration not stated),103%,77.4%,98.6%,83.1%,115%,102,95%,98%,92.2%,93.2%,85.6%,89.8%,101%,95.9%,82.2%,76.5%,100%,90.5%,92.8%,104%
CCCCCN1C=C/C(=C\C(=O)N(C)c2ccccc2Br)c2ccccc21,109%,74.6%,91%,97.6%,101%,96.4,95.1%,99.6%,93%,104%,102%,98.3%,91.7%,94.6%,87.7%,92.1%,94.2%,81.6%,93.6%,
Cn1c2ccccc2c2c3c(c4c5ccccc5n(C)c4c21)C(=O)OC3,104%,94.2%,109%,76.2%,101%,91.1,107%,96.6%,109%,103%,96.7%,105%,68.1%,92.7%,104%,90.6%,93.5%,88.6%,88.2%,120%
O=C1OC(Cc2ccccc2)C1c1ccccc1 (configuration not stated),110%,108%,106%,102%,120%,97.9,98.2%,102%,93.9%,104%,101%,106%,92.1%,99.1%,97.5%,106%,98.9%,94.2%,99.3%,109%
N#C/C(=C\c1ccc(Cl)cc1)n1nnc2cc(F)c(F)cc21,14%,11.5%,14.8%,11.9%,-18.6% (active),35.7,86%,3.56% (active),27.7%,11.1%,2% (active),9.95% (active),15.9%,34.5%,18.1%,30.9%,8.38% (active),21%,-63.5% (active),29.6%
CC(Oc1ccc(C(=O)O)cc1C(F)(F)F)c1ccc(Oc2ccccc2)cn1 (configuration not stated),111%,82.8%,101%,101%,95.8%,94.6,100%,95.9%,97.7%,103%,80.6%,121%,90.1%,96.7%,94.4%,108%,98.7%,91.8%,97%,
COc1ccccc1/C(C)=N/NC(=O)CSc1nc2ccccc2c(=O)n1Cc1ccc(S(N)(=O)=O)cc1,108%,98.2%,103%,96.6%,95.9%,89.2,93.9%,94.4%,95.4%,108%,97.6%,114%,89.7%,93.3%,103%,111%,97.5%,97.4%,89.9%,
C=CC(=O)N[C@@H](/C=C/C(=O)OCC)Cc1ccc(-c2cc(Cl)cc(Cl)c2)cc1,16.9%,8.57% (active),4.14% (active),9.36% (active),-10.1% (active),32.1,21.8%,56.8%,-2.68% (active),24.7%,15.2%,20.3%,40.3%,33.9%,20.2%,16.9%,-88.2% (active),9% (active),36.6%,
COc1ccc(C(=O)Nc2cccc(C3CCc4c(cc(OC)c(OC)c4OC)O3)c2)cc1 (configuration not stated),69.9%,16.8%,46.2%,63.1%,81.1%,52.7,42.2%,61.3%,52%,34.2%,30.2%,17.6%,26.3%,53.3%,36.4%,49.3%,60.2%,38.7%,50.3%,
